# Experimental data published in ChEMBL document CHEMBL3988442, “University of Dundee, Small-Polar-MMV Screening Library” (2021).
# Target: T1, Methionyl-tRNA synthetase, putative (Leishmania donovani (strain BPK282A1)) (UniProt E9BF75)
# T1 sequence (whole entry): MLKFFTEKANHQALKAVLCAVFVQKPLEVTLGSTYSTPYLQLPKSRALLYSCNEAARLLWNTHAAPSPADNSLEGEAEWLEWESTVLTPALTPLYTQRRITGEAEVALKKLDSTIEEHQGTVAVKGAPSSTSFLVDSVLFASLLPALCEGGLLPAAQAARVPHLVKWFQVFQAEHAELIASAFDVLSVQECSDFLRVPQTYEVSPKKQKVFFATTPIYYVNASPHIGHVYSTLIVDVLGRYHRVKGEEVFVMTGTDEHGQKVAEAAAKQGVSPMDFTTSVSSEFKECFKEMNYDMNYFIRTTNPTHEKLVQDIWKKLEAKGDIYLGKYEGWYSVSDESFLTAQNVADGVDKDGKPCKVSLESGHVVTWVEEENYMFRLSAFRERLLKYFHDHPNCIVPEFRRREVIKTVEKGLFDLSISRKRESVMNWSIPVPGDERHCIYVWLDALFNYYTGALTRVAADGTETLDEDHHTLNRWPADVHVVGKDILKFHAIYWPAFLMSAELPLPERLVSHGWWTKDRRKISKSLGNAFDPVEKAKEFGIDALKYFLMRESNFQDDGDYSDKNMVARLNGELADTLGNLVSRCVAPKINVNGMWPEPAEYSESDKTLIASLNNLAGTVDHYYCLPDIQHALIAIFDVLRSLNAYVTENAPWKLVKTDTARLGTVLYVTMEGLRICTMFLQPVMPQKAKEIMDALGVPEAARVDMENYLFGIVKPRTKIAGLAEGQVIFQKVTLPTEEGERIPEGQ
# Test: Leishmania donovani Methionine tRNA synthetase (LdMetRS):v7. Dose response assay
# Assay type: functional
# Set-up: conc 80 nM, time 150 minutes
compound,measurement,setting,value
Cc1nc(N2CCC(C(N)=O)CC2)c2c3c(sc2n1)CC(C)CC3 (stereo not given),PXC50,MAX_EFFECT 5.852417303,< 4
same,PXC50,MAX_EFFECT 9.319899244,< 4
CN(c1ncnc2c1CCC2)C1CCCN(c2cccnn2)C1 (stereo not given),PXC50,MAX_EFFECT 11.7370892,< 4
same,PXC50,MAX_EFFECT 15.37037037,< 4
Cc1nc(N2CCC(C(O)CC(C)C)CC2)c2ccsc2n1 (stereo not given),PXC50,MAX_EFFECT 3.626943005,< 4
same,PXC50,MAX_EFFECT 4.255319149,< 4
Cc1nc(NC(C)C(=O)O)c2c3c(sc2n1)CCCC3 (stereo not given),PXC50,MAX_EFFECT 7.035175879,< 4
same,PXC50,MAX_EFFECT 8.5995086,< 4
CC(=O)N1CCN(C(=O)c2ccc3ccc(N4CCN(S(C)(=O)=O)CC4)n3c2)CC1,PXC50,"BOTTOM 3.542001412, HILLSLOPE 2.454286416, MAX_EFFECT 62.83018868, TOP 64.11209582",4.91
same,PXC50,"BOTTOM 3.854741042, HILLSLOPE 2.302398718, MAX_EFFECT 55.70776256, TOP 55.14895524",4.97
NS(=O)(=O)c1ccc(Cl)cc1Cl,PXC50,MAX_EFFECT 7.991360691,< 3
same,PXC50,MAX_EFFECT 11.97718631,< 3
Fc1cccc(OC[C@@H]2CNCCO2)c1Oc1ccc(Cl)cc1,PXC50,MAX_EFFECT 6.609808102,< 4
same,PXC50,MAX_EFFECT 8.902691511,< 4
CCc1nc(NCCCN(C)C)c2cc(CC)sc2n1,PXC50,MAX_EFFECT 9.547738693,< 4
same,PXC50,MAX_EFFECT 12.53071253,< 4
CN(C)C(=O)N1CCN(c2ccc3ncc(-c4ccc5onc(N)c5c4)n3n2)CC1,PXC50,MAX_EFFECT 21.88295165,< 4
same,PXC50,MAX_EFFECT 25.43859649,< 4
O=C(NCC1CCCCC1)c1cc(=O)c2ccc(F)c(O)c2o1,PXC50,MAX_EFFECT 5.182341651,< 4
same,PXC50,MAX_EFFECT -0.4784689,< 4
OB1OCc2cc(C(F)(F)F)ncc21,PXC50,MAX_EFFECT 8.490566038,< 4
same,PXC50,MAX_EFFECT 11.87214612,< 4
CS(=O)(=O)N1CCN(c2ccc3ccc(C(=O)NCCN4CCOCC4)cn23)CC1,PXC50,"BOTTOM 1.032447983, HILLSLOPE 3.01577023, MAX_EFFECT 61.72248804, TOP 62.04525005",4.88
same,PXC50,"BOTTOM -0.949038422, HILLSLOPE 2.220287811, MAX_EFFECT 68.73857404, TOP 70.86130279",4.83
Cc1cc2c(NC3CCCCC3)nc(-c3cccnc3)nc2s1,PXC50,MAX_EFFECT 17.08542714,< 4
same,PXC50,MAX_EFFECT 19.41031941,< 4
Cc1sc2nc(-c3cccnc3)nc(NCCN3CCOCC3)c2c1C,PXC50,MAX_EFFECT 3.015075377,< 4
same,PXC50,MAX_EFFECT 4.668304668,< 4
CCc1nc(NCCO)c2cc(CC)sc2n1,PXC50,MAX_EFFECT 6.532663317,< 4
same,PXC50,MAX_EFFECT 10.07371007,< 4
COCCNc1nc(C)nc2sc3c(c12)CCCC3,PXC50,MAX_EFFECT 3.174603175,< 4
same,PXC50,MAX_EFFECT 4.266666667,< 4
CCc1nc(N2CCN(c3ncccn3)CC2)c2cc(CC)sc2n1,PXC50,MAX_EFFECT 23.46666667,< 4
same,PXC50,MAX_EFFECT 25.3968254,< 4
Nc1nc(CSc2ccccn2)nc2sc3c(c12)CCCCC3,PXC50,MAX_EFFECT 34.13333333,< 4
same,PXC50,MAX_EFFECT 39.15343915,< 4
COCCNC(=O)c1ccc2ccc(N(C)CC3CC3)n2c1,PXC50,MAX_EFFECT 29.93197279,< 4
same,PXC50,MAX_EFFECT 41.12149533,< 4
COc1ccc(NC[C@@H](N)CC(C)C)c(Oc2ccc(Cl)cc2)n1,PXC50,MAX_EFFECT 6.560636183,< 4
same,PXC50,MAX_EFFECT 6.651376147,< 4
Cc1nc(NCC2COCCO2)c2c3c(sc2n1)CCC3 (stereo not given),PXC50,MAX_EFFECT 5.303030303,< 4
same,PXC50,MAX_EFFECT 6.632653061,< 4
CC(=O)N1CCN(c2ccc3ncc(-c4ccc5onc(N)c5c4)n3n2)CC1,PXC50,MAX_EFFECT 15.77608142,< 4
same,PXC50,MAX_EFFECT 16.66666667,< 4
Cc1ccc(-c2ncc(CNc3cnccc3CO)s2)cc1,PXC50,MAX_EFFECT 7.042253521,< 4
same,PXC50,MAX_EFFECT 10.18518519,< 4
Cc1ncc(CNc2cnccc2CO)s1,PXC50,MAX_EFFECT 4.225352113,< 4
same,PXC50,MAX_EFFECT 9.814814815,< 4
Cn1cc(CN2CCC(F)(F)C3(CCN(c4ncc(F)cn4)C3)C2)cn1 (stereo not given),PXC50,MAX_EFFECT 3.286384977,< 4
same,PXC50,MAX_EFFECT 5.740740741,< 4
Cc1nc2c(-c3nc(-c4ccccc4N)n[nH]3)cccn2c1C,PXC50,MAX_EFFECT 15.34883721,< 4
same,PXC50,MAX_EFFECT 20.27972028,< 4
O=C(c1c[nH]cn1)N1CCC(F)(F)C2(CCN(c3ncccn3)C2)C1 (stereo not given),PXC50,MAX_EFFECT 6.572769953,< 4
same,PXC50,MAX_EFFECT 11.2962963,< 4
CCc1cc2c(NCCCN(C)C)nc(C)nc2s1,PXC50,MAX_EFFECT 11.55778894,< 4
same,PXC50,MAX_EFFECT 12.03931204,< 4
Cc1nc(N(C)Cc2cccnc2)c2c(C)c(C)sc2n1,PXC50,MAX_EFFECT 19.78609626,< 4
same,PXC50,MAX_EFFECT 20.76502732,< 4
CCNc1nc(-c2ccc(CC)cc2)cc(C(F)(F)F)n1,PXC50,MAX_EFFECT 8.510638298,< 4
same,PXC50,MAX_EFFECT 9.32642487,< 4
